From PubChem BioAssay AID540336 (Broad Institute, 2011)
Several values for one entry are separate records, joined by “and”; a condition that tells them apart may be missing. Identical values can stand only once. The whole screen tested about 330,000 compounds, of which about 520 (0.16%) were called active.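 Rule for the calls: active = inhibition of at least 50% in every replicate; inconclusive = best replicate reaches 50% inhibition but some replicates fall short; inactive = the rest.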 For the sample, actives were picked, then their nearest neighbours and some compounds at random. Some structures have more than one record in an assay (separate samples or runs), and their calls can disagree.

molecular target: Histone acetyltransferase RTT109 (Candida albicans (strain SC5314 / ATCC MYA-2876)) (UniProt Q5AAJ8); test: inhibitors of C. albicans Rtt109/Vps75 HAT, primary screen, biochemical, ThioGlo CoA-SH fluorescence, plate reader (AID 540336); settings: purified Rtt109/Vps75, ThioGlo CoA-SH fluorescence, 4 h; at 34.9 µM; stronger effect = higher value
Sequence (Q5AAJ8 whole entry, looked up): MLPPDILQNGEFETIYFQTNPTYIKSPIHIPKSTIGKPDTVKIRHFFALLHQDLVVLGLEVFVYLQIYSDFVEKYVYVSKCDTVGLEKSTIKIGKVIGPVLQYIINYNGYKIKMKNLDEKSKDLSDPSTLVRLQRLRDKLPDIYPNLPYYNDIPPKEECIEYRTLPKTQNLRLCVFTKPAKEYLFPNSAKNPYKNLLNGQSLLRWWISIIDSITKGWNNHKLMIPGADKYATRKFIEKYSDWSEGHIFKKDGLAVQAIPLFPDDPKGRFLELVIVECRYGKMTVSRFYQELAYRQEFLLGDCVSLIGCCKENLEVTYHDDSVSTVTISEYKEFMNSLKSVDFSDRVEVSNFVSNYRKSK

inhibition, inactive:
O=C(CNC(=O)c1ccccc1F)OCC(=O)c1c[nH]c2ccccc12 3.64%
CCc1c(Nc2ccccc2C)nc(N)[nH]c1=O -5.27%
O=[N+]([O-])c1ccc(N=NNc2ccc([N+](=O)[O-])cc2)cc1 2.16%
CC(C)=CCc1ccc(O)c(=O)cc1C(C)C 6.99%
CCN(CC)CCCC(C)n1c2nc(=O)[nH]c(=O)c-2nc2cc(Cl)ccc21 (centres undefined) 1.9%
CC/C(=C(/c1ccccc1)c1ccc(OCC[N+](C)(C)C)cc1)c1ccccc1 -16.1%
O=C(Nc1ccc(S(=O)(=O)N2CCOCC2)cc1)C1CCN(S(=O)(=O)c2ccc(Cl)cc2)CC1 1.41%
CCN(CC(=O)Nc1c(F)cccc1F)C(=O)Cc1cccs1 -5.91%
NC(=S)NN=C1CCCC(C(F)(F)F)C1 (centres undefined) 6.12%
COc1ccc2c(c1)C(=O)CC(c1ccccc1)O2 (centres undefined) -1.45%
O=C(Nc1c(Br)cc2c(c1Br)Cc1ccccc1-2)C(F)(F)F -19.3%
COc1cc(/C=C/c2ccc(/C=C/c3cc(OC)c(OC)c(OC)c3)cc2)cc(OC)c1OC 1.49%
CCc1c(Nc2ccccc2Cl)nc(N)[nH]c1=O 4.46%
O=C(CCCN1C(=O)/C(=C/c2cccs2)SC1=S)Nc1ccc(O)cc1 3.39%
CN(C)/C=C(/C(=O)c1ccccc1)S(=O)(=O)c1ccc(Cl)cc1 0.945%
O=C(OCCOc1ccccc1F)c1cc(S(=O)(=O)N2CCOCC2)ccc1F -4.81%
O=C1NCC(Nc2ccccc2)C(=O)N1 (centres undefined) -4.85%
CCOC(=O)C1CCCN(C(=O)C2CCN(S(=O)(=O)c3ccc(Cl)c(C(F)(F)F)c3)CC2)C1 (centres undefined) 10.8%
O=C(COc1ccccc1)Nc1ccc(C(=O)N2CCCC2)cc1 28.7%
O=[N+]([O-])c1cc2ccccc2nc1-c1ccccc1 2.85%
O=C1C=C(NS(=O)(=O)c2ccccc2)C(=O)c2ccccc21 -1.13%
COc1cccc(CNC(=O)CCCC(=O)Nc2cccc([N+](=O)[O-])c2)c1 -7.21%
CCOc1ccc(-n2c(SCC(=O)OC)nc3sc4c(c3c2=O)CCN(C)C4)cc1 -6.79%
N#Cc1c(NC(=O)C2CC(Cl)=CCC2C(=O)O)sc2c1CCCCC2 (centres undefined) -0.566%
CC(=O)Oc1ccc(N(C(C)=O)S(=O)(=O)c2ccc3ccccc3c2)cc1Br 2.06%
Cc1cccc(C2c3c(n(C)c(=O)n(C)c3=O)N=C3c4ccccc4C(=O)C32)c1 (centres undefined) 29.8%
COc1ccc2c(c1)c(=Cc1ccc(N(C)C)cc1)c1cc(-c3ccccc3)[n+](C)n12 14.8%
CC(=O)Oc1ccc(OC(C)=O)c2c1C1C=CC2CC1 -1.25%
O=C(Nc1ccc2c(c1)OCCO2)C1CCCC1 -1.87%
C=CCNC(=O)C1CC=CCC1C(=O)O (centres undefined) -1.04%
NC(=O)c1ncn([C@@H]2O[C@H](CNCc3cnc(N4CCOCC4)s3)[C@@H](O)[C@H]2O)n1 0.868%
CCN(Cc1cc2cc(C)ccc2[nH]c1=O)S(=O)(=O)c1ccccc1 6.13%
CC(=O)OC1CCC2(C)C(=CCC3C4CC(=O)N(O)C(=O)C4(C)CCC32)C1 (centres undefined) 1.39%
O=C1c2ccccc2C(=O)C1C(=O)C1CC1 0.0105%
COc1ccccc1N(CC(=O)Nc1c(C)n(C)n(-c2ccccc2)c1=O)S(=O)(=O)c1ccccc1 33.3%
CNc1nc(=O)n(C2CCCO2)cc1C (centres undefined) 12.5%
C[C@H](O)[C@@H]1C(=O)N2CCc3ccc(N4CCOCC4)cc3[C@@H]2C[C@@H]1N(C)C(=O)C(C)(C)C 0.072%
O=c1[nH]n2c(-c3ccccc3)nc(O)c2c2ccccc12 -9.47%
Cc1ccccc1Nc1nc(-c2cccnc2)cs1 -4.39%
O=C1/C(=C\c2ccc([N+](=O)[O-])cc2)CS(=O)(=O)C/C1=C/c1ccc([N+](=O)[O-])cc1 -5.87%
CC1(C)CC(CCC(=O)Nc2ccccc2Cl)C(=O)O1 (centres undefined) -18.6%
CN(CCc1ccccc1)C(=O)c1cccc(NC(=O)Cc2cccc(NC(=O)C3CCCN(C(=O)CCc4ccccc4)C3)c2)c1 (centres undefined) 10.3%
CCCCN(C(=O)c1cccc(N2C(=O)c3ccccc3C2=O)c1)c1c(N)n(CCCC)c(=O)[nH]c1=O 6%
Cc1ccc(Cn2c(C)c3cnn(CC(=O)NCCN4CCOCC4)c(=O)c3c2C)cc1 4.07%
O=C(O)/C=C\C(=O)Nc1ccc(OCc2ccccc2)cc1 3.12%
O=C(Nc1ccc2c(c1)OCCO2)C1CCCN(c2ncccn2)C1 (centres undefined) -8.66%
COc1ccc(C(CNC(=O)c2cc(S(=O)(=O)Nc3cccc(C)c3)ccc2C)N2CCCC2)cc1 (centres undefined) 22.1%
NC(=O)C1CCN(C(=O)c2cc(S(=O)(=O)N3CCN(c4ccccc4)CC3)ccc2Cl)CC1 -0.602%
COc1cccc2oc(CCc3ccccc3)cc(=O)c12 -16.8%
O=[N+]([O-])c1ccc(COc2ccccc2CN2CCOCC2)cc1 9.55%
Cc1cccc(N2CCN(c3ccc(NC(=O)/C=C\C(=O)O)cc3)CC2)c1 3.01%
COc1ccc(CCNC(=O)CSc2nc(-c3ccc(OC)c(OC)c3)ccc2C#N)cc1 0.0988%

inhibition, 64.3% (active) and -8% (inactive):
Cc1c(CCOC(=O)CC23CC4CC(CC(C)(C4)C2)C3)sc[n+]1Cc1ccc([N+](=O)[O-])cc1

inhibition, active:
Nc1ccccc1SC(C[N+](=O)[O-])c1ccccc1 (centres undefined) 108%
CCC(=O)N(CCc1ccccc1)Cc1cc2cc(C)ccc2[nH]c1=O 54.1%
CC(C(=O)Nc1ccc(O)c(C(=O)O)c1)N1C(=O)/C(=C/c2cccs2)SC1=S (centres undefined) 81.1%
COC(=O)/C=C\C(=O)Nc1cccc([N+](=O)[O-])c1 68.2%
FC(F)(F)C1CCCN(c2nsc3ccccc23)C1 (centres undefined) 129%
Cc1ccc(SC(CC(=O)c2ccc(C(C)(C)C)cc2)C(=O)O)cc1 (centres undefined) 142%
